Assay results: PubChem BioAssay
Values joined by “and” are separate entries in the source; they are usually repeats but may differ in a detail not shown here. Equal values may be shown once. Active and inactive are the calls of the source. Cut-off read from the data, not from the text of the source: active = inhibition above about 80%; inactive = the rest.

assay: growth inhibition, single agents and combos, ICB984, cell-based, cisplatin or BGB combos, synergistic combos for chromothripsis tumors (AID 1671451); details: ICB984 medulloblastoma cells, drug combinations, cisplatin combo, at 5 µM, stronger effect = higher value;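 note: 0% = vehicle DMSO and 100% = killing by high DMSO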
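Note: cells exposed for 96 hours before readout.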

Compound	inhibition
Cc1c(N)nc(C(CC(N)=O)NCC(N)C(N)=O)nc1C(=O)NC(C(=O)NC(C)C(O)C(C)C(=O)NC(C(=O)NCCc1nc(-c2nc(C(=O)NCCC[S+](C)C)cs2)cs1)C(C)O)C(O[C@@H]1O[C@@H](CO)[C@@H](O)[C@H](O)[C@@H]1O[C@H]1O[C@H](CO)[C@@H](O)[C@H](OC(N)=O)[C@@H]1O)c1cnc[nH]1 (some centres undefined)	-35.8% and -29.6%
O=c1[nH]c(=O)n(C2OC(CO)C(O)C2O)cc1F (centres undefined)	-10.9%
O=P(O)(NCCCl)NCCCl	-10.7%
CC1(C)C(C(=O)Nc2ccc(S(=O)(=O)c3ccc(NC(=O)C4C(C)(C)C4(C)C)cc3)cc2)C1(C)C	-31.4%
CCC1(O)C(=O)OCc2c1cc1n(c2=O)Cc2cc3ccccc3nc2-1 (centres undefined)	-16.2% and -24.5%
NC(Cc1ccc(N(CCCl)CCCl)cc1)C(=O)O (centres undefined)	-29.7%
COc1cc([C@@H]2c3cc4c(cc3[C@H](O)[C@H]3COC(=O)[C@H]23)OCO4)cc(OC)c1O	-37.8% and -5.3%
COc1cc(C2c3cc4c(cc3C(O)C3COC(=O)C23)OCO4)cc(OC)c1OC (centres undefined)	19.8%

same assay, conditions: ICB984 medulloblastoma cells, drug combinations, measured here: 5 uM single agent, at 5 µM, stronger effect = higher value

Compound	inhibition
Cc1c(N)nc(C(CC(N)=O)NCC(N)C(N)=O)nc1C(=O)NC(C(=O)NC(C)C(O)C(C)C(=O)NC(C(=O)NCCc1nc(-c2nc(C(=O)NCCC[S+](C)C)cs2)cs1)C(C)O)C(O[C@@H]1O[C@@H](CO)[C@@H](O)[C@H](O)[C@@H]1O[C@H]1O[C@H](CO)[C@@H](O)[C@H](OC(N)=O)[C@@H]1O)c1cnc[nH]1 (some centres undefined)	-30.1% and -12.5%
O=c1[nH]c(=O)n(C2OC(CO)C(O)C2O)cc1F (centres undefined)	-6.81%
O=P(O)(NCCCl)NCCCl	3.71%
CC1(C)C(C(=O)Nc2ccc(S(=O)(=O)c3ccc(NC(=O)C4C(C)(C)C4(C)C)cc3)cc2)C1(C)C	-26.8%
CCC1(O)C(=O)OCc2c1cc1n(c2=O)Cc2cc3ccccc3nc2-1 (centres undefined)	-7.75% and -12.5%
NC(Cc1ccc(N(CCCl)CCCl)cc1)C(=O)O (centres undefined)	-16.8%
COc1cc([C@@H]2c3cc4c(cc3[C@H](O)[C@H]3COC(=O)[C@H]23)OCO4)cc(OC)c1O	0.691% and -3.02%
COc1cc(C2c3cc4c(cc3C(O)C3COC(=O)C23)OCO4)cc(OC)c1OC (centres undefined)	19.6%

assay: growth inhibition, single agents and combos, LFS_MB_1R, cell-based, cisplatin or BGB combos, synergistic combos for chromothripsis tumors (AID 1671452); details: LFS_MB_1R medulloblastoma cells, at 0.5 µM, stronger effect = higher value

Compound	inhibition
Cc1c(N)nc(C(CC(N)=O)NCC(N)C(N)=O)nc1C(=O)NC(C(=O)NC(C)C(O)C(C)C(=O)NC(C(=O)NCCc1nc(-c2nc(C(=O)NCCC[S+](C)C)cs2)cs1)C(C)O)C(O[C@@H]1O[C@@H](CO)[C@@H](O)[C@H](O)[C@@H]1O[C@H]1O[C@H](CO)[C@@H](O)[C@H](OC(N)=O)[C@@H]1O)c1cnc[nH]1 (some centres undefined)	-1.28% (inactive) and 4.59% (inactive)
O=c1[nH]c(=O)n(C2OC(CO)C(O)C2O)cc1F (centres undefined)	-13.3% (inactive)
O=P(O)(NCCCl)NCCCl	-40.6% (inactive)
CC1(C)C(C(=O)Nc2ccc(S(=O)(=O)c3ccc(NC(=O)C4C(C)(C)C4(C)C)cc3)cc2)C1(C)C	-36.5% (inactive)
CCC1(O)C(=O)OCc2c1cc1n(c2=O)Cc2cc3ccccc3nc2-1 (centres undefined)	18.3% (inactive) and 58.5% (inactive)
NC(Cc1ccc(N(CCCl)CCCl)cc1)C(=O)O (centres undefined)	-27.3% (inactive)
COc1cc([C@@H]2c3cc4c(cc3[C@H](O)[C@H]3COC(=O)[C@H]23)OCO4)cc(OC)c1O	4.95% (inactive) and 4.02% (inactive)
COc1cc(C2c3cc4c(cc3C(O)C3COC(=O)C23)OCO4)cc(OC)c1OC (centres undefined)	38.7% (inactive)
